Results filed as inconclusive are left out. The source made the active and inactive calls. Calls come from the whole dose curve; as a rule, active = well fitted curve in the direction sought with a large enough effect in the repeat runs; inconclusive = weak or mixed curves; inactive = no such curve, though single readings can be large; an effect the other way counts as inactive or inconclusive.
What was measured:
[1] = qHTS RealTime-Glo MT Cell Viability Assay in HepG2 cells - 24 hour (AID 1224867); note: nearly all actives have a fitted effect of over 50% in size
How it was run: (§1)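 Real-time, nonlytic viability: 600 HepG2 cells/well mixed with NanoLuc enzyme plus prosubstrate; 5 h settle, compound (DMSO) added by pintool; luminescence monitored over 40 h at 37 C.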

[2] = qHTS RealTime-Glo MT Cell Viability Assay in HEK293 cells - 32 hour (AID 1224868); note: top concentration of the series differs between compounds; nearly all actives have a fitted effect of over 50% in size
How it was run: (§2)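 Cells + reagent dispensed (600 cells/well, HEK293) → 5 h at 37 C/5% CO2 → 23 nL compound in DMSO pinned → 40 h at 37 C → luminescence read at 0, 8, 16, 24, 32, 40 h.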

[3] = A CellTox Green Cytotoxicity Assay to monitor cytotoxicity in HEK293 cells - 0 hour (AID 1224869); note: nearly all actives have a fitted effect of over 50% in size
How it was run: (§3)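 Read-out: fluorescence of a cell-impermeant cyanine dye staining DNA of dead cells, proportional to cytotoxicity. HEK293, 600 cells/well with reagent, compound (23 nL DMSO) added after 5 h; reads at 0, 8, 16, 24, 32, 40 h.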

[4] = A CellTox Green Cytotoxicity Assay to monitor cytotoxicity in HEK293 cells - 40 hour (AID 1224871); note: nearly all actives have a fitted effect of over 45% in size
How it was run: as §3

[5] = qHTS RealTime-Glo MT Cell Viability Assay in HEK293 cells - 16 hour (AID 1224872); note: top concentration of the series differs between compounds; nearly all actives have a fitted effect of over 50% in size
How it was run: as §2

[6] = qHTS RealTime-Glo MT Cell Viability Assay in HepG2 cells - 8 hour (AID 1224873); note: nearly all actives have a fitted effect of over 55% in size
How it was run: (§4)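 HepG2 cells (600/well) mixed with RealTime-Glo MT reagent, settled 5 h at 37 C/5% CO2 before compound addition. Nonlytic NanoLuc luminescence from viable-cell prosubstrate reduction read repeatedly during 40 h treatment at 37 C.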

[7] = qHTS RealTime-Glo MT Cell Viability Assay in HEK293 cells - 40 hour (AID 1224874); conditions: RealTime-Glo luminescence; max response: hits give low values; note: nearly all actives have a fitted effect of over 50% in size
How it was run: (§5)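 Luminescence readout at each listed time point; HEK293, 600 cells/well, RealTime-Glo MT reagent added with cells; compounds pinned (23 nL in DMSO) after 5 h at 37 C; continuous culture at 37 C.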

[8] = A CellTox Green Cytotoxicity Assay to monitor cytotoxicity in HEK293 cells - 24 hour (AID 1224875); note: series mostly up to about 77 µM; nearly all actives have a fitted effect of over 45% in size
How it was run: as §3

[9] = A CellTox Green Cytotoxicity Assay to monitor cytotoxicity in HepG2 cells - 16 hour (AID 1224876); note: nearly all actives have a fitted effect of over 45% in size
How it was run: (§6)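 HepG2, 600 cells/well premixed w/ CellTox Green; 5 h settle, 37 C/5% CO2; pintool cpd add (DMSO); 37 C, 40 h; fluorescence read at 0, 8, 16, 24, 32, 40 h.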

[10] = qHTS RealTime-Glo MT Cell Viability Assay in HepG2 cells - 32 hour (AID 1224877); note: nearly all actives have a fitted effect of over 55% in size
How it was run: as §1

[11] = A CellTox Green Cytotoxicity Assay to monitor cytotoxicity in HepG2 cells - 24 hour (AID 1224878); note: nearly all actives have a fitted effect of over 45% in size
How it was run: as §6

[12] = A CellTox Green Cytotoxicity Assay to monitor cytotoxicity in HepG2 cells - 40 hour (AID 1224879); note: nearly all actives have a fitted effect of over 40% in size
How it was run: as §6

[13] = qHTS RealTime-Glo MT Cell Viability Assay in HEK293 cells - 0 hour (AID 1224880)
How it was run: as §5

[14] = A CellTox Green Cytotoxicity Assay to monitor cytotoxicity in HEK293 cells - 32 hour (AID 1224881); note: nearly all actives have a fitted effect of over 40% in size
How it was run: as §3

[15] = A CellTox Green Cytotoxicity Assay to monitor cytotoxicity in HepG2 cells - 0 hour (AID 1224882); note: nearly all actives have a fitted effect of over 35% in size
How it was run: as §6

[16] = A CellTox Green Cytotoxicity Assay to monitor cytotoxicity in HepG2 cells - 32 hour (AID 1224883); note: nearly all actives have a fitted effect of over 50% in size
How it was run: as §6

[17] = qHTS RealTime-Glo MT Cell Viability Assay in HepG2 cells - 16 hour (AID 1224885); note: nearly all actives have a fitted effect of over 50% in size
How it was run: as §1

[18] = qHTS RealTime-Glo MT Cell Viability Assay in HEK293 cells - 24 hour (AID 1224886)
How it was run: as §2

[19] = A CellTox Green Cytotoxicity Assay to monitor cytotoxicity in HEK293 cells - 8 hour (AID 1224884); note: nearly all actives have a fitted effect of over 35% in size
How it was run: as §3

[20] = qHTS RealTime-Glo MT Cell Viability Assay in HepG2 cells - 40 hour (AID 1224870); note: nearly all actives have a fitted effect of over 50% in size
How it was run: as §4
% is set by controls: 0 for no effect and ±100 for the full control effect.

O=[Si]=O
inactive: outcome [1] | Potency [2] | Potency [3] | Potency [4] | Potency [5] | outcome [6] | max response [7] 0.247% | Potency [8] | Potency [9] | outcome [10] | Potency [11] | Potency [12] | outcome [13] | Potency [14] | Potency [15] | Potency [16] | outcome [17] | Potency [18]

CCCCCCCCCCCCCCCCI
inactive: activity change, negative = cytotoxicity [1] -1.23% [at 15.8 µM] | activity change, negative = cytotoxic [2] -10.5% [at 15.8 µM] | cytotoxicity [3] 0.206% [at 15.8 µM] | cytotoxicity increase [4] -8.08% [at 15.8 µM] | activity change, negative = cytotoxicity [5] -6.59% [at 15.8 µM] | viability change, negative = cytotoxic [6] -19.7% [at 15.8 µM] | max response [7] -10.6% | activity change [8] -5.96% [at 15.8 µM, hits give high values] | cytotoxicity increase [9] -9.76% [at 15.8 µM] | cytotoxicity [11] -11% [at 15.8 µM] | cytotoxicity increase [12] -12.9% [at 15.8 µM] | activity change, negative = cytotoxicity [13] -2.88% [at 15.8 µM] | cytotoxicity increase [14] -8.24% [at 15.8 µM] | cytotoxicity [15] -4.1% [at 15.8 µM] | cytotoxicity increase [16] -12.6% [at 15.8 µM] | cytotoxicity increase [19] -6.52% [at 15.8 µM] | activity change, negative = cytotoxic [17] -8.4% [at 15.8 µM] | activity change, negative = cytotoxicity [18] -7.78% [at 15.8 µM]

C=CCOc1cc(Cl)ccc1C(=O)NCCN(CC)CC
inactive: outcome [1] | Potency [2] | Potency [3] | Potency [5] | outcome [6] | max response [7] -13.3% | Potency [9] | outcome [10] | Potency [11] | Potency [12] | outcome [13] | Potency [15] | Potency [16] | Potency [19] | outcome [17] | Potency [18]

NC(Cc1c[nH]c2ccccc12)C(=O)O (stereo not given)
inactive: outcome [1] | Potency [2] | Potency [3] | Potency [4] | Potency [5] | outcome [6] | max response [7] 13.4% | Potency [8] | Potency [9] | Potency [11] | Potency [12] | outcome [13] | Potency [14] | Potency [15] | Potency [16] | outcome [17] | Potency [18]

COCC(=O)Nc1c(I)c(C(=O)NCC(O)CO)c(I)c(C(=O)N(C)CC(O)CO)c1I (stereo not given)
inactive: outcome [1] | Potency [3] | outcome [20] | Potency [4] | outcome [6] | Potency [8] | Potency [9] | outcome [10] | Potency [11] | Potency [12] | Potency [15] | Potency [16] | Potency [19] | outcome [17]

COC(/C=C(\C)CCC=C(C)C)OC
inactive: outcome [1] | Potency [2] | outcome [20] | Potency [4] | outcome [6] | max response [7] 4.55% | Potency [9] | outcome [10] | Potency [11] | Potency [12] | outcome [13] | Potency [14] | Potency [15] | Potency [16] | Potency [19] | outcome [17] | Potency [18]

CC(C)CCO
inactive: Potency [2] | Potency [3] | outcome [20] | Potency [4] | Potency [5] | max response [7] 3.55% | Potency [8] | Potency [9] | Potency [11] | Potency [12] | outcome [13] | Potency [14] | Potency [15] | Potency [16] | Potency [19] | Potency [18]

Cc1ccccc1OCC1CO1 (stereo not given)
inactive: outcome [1] | Potency [2] | Potency [3] | Potency [4] | Potency [5] | outcome [6] | max response [7] -1.66% | Potency [8] | Potency [9] | Potency [11] | Potency [12] | Potency [14] | Potency [15] | Potency [16] | Potency [19] | outcome [17] | Potency [18]

CC1=NN(c2ccc(S(=O)(=O)O)cc2)C(=O)C1N=Nc1ccccc1 (stereo not given)
inactive: outcome [1] | Potency [3] | outcome [20] | Potency [4] | outcome [6] | Potency [8] | Potency [9] | outcome [10] | Potency [11] | Potency [12] | outcome [13] | Potency [15] | Potency [16] | Potency [19] | outcome [17]

CC(=O)c1ccc2c(c1)CCCC2
inactive: outcome [1] | Potency [2] | Potency [3] | Potency [4] | outcome [6] | max response [7] -1.61% | Potency [8] | Potency [9] | outcome [10] | Potency [11] | Potency [12] | outcome [13] | Potency [14] | Potency [15] | Potency [16] | outcome [17] | Potency [18]

C=C[C@@H](C)CCC=C(C)C
inactive: outcome [1] | Potency [2] | Potency [3] | Potency [4] | Potency [5] | outcome [6] | max response [7] 9.85% | Potency [8] | Potency [9] | outcome [10] | Potency [11] | Potency [12] | outcome [13] | Potency [14] | Potency [15] | Potency [16] | outcome [17] | Potency [18]

CCOC(=O)CC#N
inactive: outcome [1] | Potency [2] | Potency [3] | Potency [4] | outcome [6] | max response [7] -0.316% | Potency [8] | Potency [9] | outcome [10] | Potency [11] | Potency [12] | outcome [13] | Potency [14] | Potency [15] | Potency [16] | outcome [17] | Potency [18]
